# Assay results from PubChem BioAssay (EPA / NIEHS).
# Active and inactive are the calls of the source. Rule for the calls: active = hit-call score of the fitted dose curve at least 0.9, where 1 is the maximum; inactive = score below 0.9.
# Assay: APR_HepG2_P-H2AX_24hr: Apredica 24-hour HepG2 Assay for H2AX Phosphorylation (AID 2282920)
# Conditions: high-content imaging, actives raise or lower the signal
# Description: APR_HepG2_24hr is a cell-based, multiplexed-readout assay that uses HepG2, a human liver cell line, with measurements taken at 24 hours after chemical dosing in a 384-well plate.APR_HepG2_P-H2AX_24hr is one of 10 assay component(s) measured or calculated from the APR_HepG2_24hr assay. It is designed to make measurements of dna content, a form of viability reporter, as detected with fluorescence intensity signals by HCS Fluorescent Imaging technology.Data from the assay component APR_HepG2_P-H2AX_24hr was analyzed into 1 assay endpoint. This assay endpoint, APR_HepG2_P-H2AX_24hr, was analyzed with bidirectional fitting relative to DMSO as the negative control and baseline of activity. Using a type of viability reporter, measures of protein for gain or loss-of-signal activity can be used to understand the signaling at the pathway-level as they relate to the gene . Furthermore, this assay endpoint can be referred to as a primary readout, because this assay has produced multiple assay endpoints where this one serves a signaling function. To generalize the intended target to other relatable targets, this assay endpoint is annotated to the dna binding intended target family, where the subfamily is cellular response to DNA damage stimulus.
# Cells were treated with dimethyl sulfoxide (DMSO) as a solvent control at a final concentration of 0.5% v/v or with compounds in DMSO with a resulting final DMSO concentration of 0.5% v/v. Compound treatment was done at concentrations of 0.39, 0.78, 1.56, 3.12, 6.24, 12.5, 25, 50, 100, and 200 uM in duplicate on each plate. Cells were treated with compounds for 1, 24, or 72 hr. Carbonyl […] m-chloro-phenylhydrazone (CCCP) and taxol were used as positive controls for mitochondrial function and cytoskeletal stability, respectively; DMSO served as the negative control for this experiment. Cells were fixed by the direct addition of 50 uL formaldehyde in Hank's Balanced Salt Solution (HBSS) to a final concentration of 3.7%. After incubation in the fixation medium for 30 min at room temperature (293-298 K), cells were rinsed twice with HBSS and treated with cell permeabilization buffer (16 uL of 0.5% Triton X-100) for 10 min at room temperature (293-298 K) before labeling. For mitochondrial membrane potential and mitochondrial measurements, pre-fixed cells were incubated with 50 uL of MitoTracker Red CMXRos (Invitrogen) at a concentration of 250 nM for 30 min before fixation. In the remaining cases, post-fixed cells were labeled by incubation with a multiplexed mixture of primary antibodies in HBSS for 60 min at room temperature (293-298 K) to detect immunoreactivity of c-Jun (1:500), phospho-histone H3 (1:100), phospho-histone H2A.x (1:200), p53 (1:400), alpha-tubulin (1:200) and Hoechst 33342 (2 ug/mL). Cells were labeled for multiplexed imaging on two separate plates: a) Hoechst 33342, MitoTracker Red, phospho-histone H3, and alpha-tubulin, and b) Hoechst 33342, phospho-histone H2A.x, and c-Jun. A final rinse with HBSS (50 uL) was performed before analysis. The primary and secondary antibodies for the proteins were phospho-histone H3 (rabbit anti-phospho-histone H3 and FITC-donkey anti-rabbit IgG), phospho-histone H2A.x (mouse anti-phospho-histone H2A.x and FITC-donkey anti-mouse IgG), c-Jun (rabbit anti-phospho-c-Jun and Cy3-donkey anti-rabbit IgG), p53 (sheep anti-p53 and Cy5-donkey anti-sheep IgG), alpha-tubulin (mouse anti-alpha-tubulin and Cy5-donkey anti-mouse IgG). These antibodies are available as the CellCiphr HepG2 assay kit (Millipore).Digital images of each well were captured using a Cellomics ArrayScan VTI (Thermo Scientific Cellomics) (0.8 NA objective, 0.63x optical coupler, and XF-93 filter set) at 20x magnification. The images were acquired using the autofocus feature of the ArrayScan instrument, which entails the following steps. First, the camera focuses on channel 1 (Hoechst 33342), where nuclei are identified. Second, a Z offset of 1 um is used for capturing mitochondria (MitoTracker Red). […]
Compound,outcome,AC50
COC(=O)NC(=S)Nc1ccccc1NC(=S)NC(=O)OC,inactive,–
Nc1c(Cl)c(Cl)nc(C(=O)O)c1Cl,inactive,–
Cc1cc(C)nc(Nc2ccccc2)n1,inactive,–
COC(=O)NS(=O)(=O)c1ccc(N)cc1,inactive,–
Nc1c(Cl)c(F)nc(OCC(=O)O)c1Cl,inactive,–
CN=C=S,inactive,–
C=C(C)CN(CC)c1c([N+](=O)[O-])cc(C(F)(F)F)cc1[N+](=O)[O-],inactive,–
CCC(C)n1c(=O)[nH]c(C)c(Br)c1=O (stereo not given),inactive,–
CC(C)Oc1cccc(NC(=O)c2ccccc2C(F)(F)F)c1,inactive,–
COC(=O)N(C(=O)N1CO[C@@]2(C(=O)OC)Cc3cc(Cl)ccc3C2=N1)c1ccc(OC(F)(F)F)cc1,inactive,–
COP(=S)(OC)Oc1ccc([N+](=O)[O-])c(C)c1,inactive,–
COCC(C)N(C(=O)CCl)c1c(C)csc1C (stereo not given),–,86.4 µM (active)
C=CCOC(=O)C(C)(C)OC(=O)c1cc(-n2c(=O)cc(C(F)(F)F)n(C)c2=O)ccc1Cl,inactive,–
COCC(=O)N(c1c(C)cccc1C)C(C)C(=O)OC (stereo not given),inactive,–
CC1(C)C(C(=O)OC(C#N)c2cccc(Oc3ccccc3)c2)C1(C)C (stereo not given),inactive,–
O=C1C2CC=CCC2C(=O)N1SC(Cl)(Cl)Cl (stereo not given),–,45.2 µM (active)
CCOc1nc(C(Cl)(Cl)Cl)ns1,inactive,–
CC(C)=CC1C(C(=O)OCc2coc(Cc3ccccc3)c2)C1(C)C (stereo not given),inactive,–
CC(C)N1C(=O)N(c2ccccc2)CSC1=NC(C)(C)C,–,111 µM (active)
Clc1cccc(C(Cl)(Cl)Cl)n1,inactive,–

Compound,outcome,AC50
CO/N=C(/C1=NOCCO1)c1ccccc1Oc1ncnc(Oc2ccccc2Cl)c1F,inactive,–
CCOc1cc(C(C)(C)C)ccc1C1COC(c2c(F)cccc2F)=N1 (stereo not given),inactive,–
CCOc1nc(F)cc2nc(S(=O)(=O)Nc3c(Cl)cccc3Cl)nn12,inactive,–
CCOP(=S)(OCC)Oc1nc(Cl)n(C(C)C)n1,inactive,–
COP(=O)(OC)O/C(C)=C/C(=O)N(C)C,inactive,–
O=C(O)c1c(Cl)ccc2cc(Cl)cnc12,inactive,–
CS(=O)(=O)c1ccc(C(=O)C2C(=O)CCCC2=O)c([N+](=O)[O-])c1,inactive,–
Cc1cnc(C2=NC(C)(C(C)C)C(=O)N2)c(C(=O)O)c1 (stereo not given),inactive,–
CCN(CC)C(=O)C(C)Oc1cccc2ccccc12 (stereo not given),inactive,–
CCOC(=O)C(C)OC(=O)c1cc(Oc2ccc(C(F)(F)F)cc2Cl)ccc1[N+](=O)[O-] (stereo not given),inactive,–
COCc1cnc(C2=NC(C)(C(C)C)C(=O)N2)c(C(=O)O)c1 (stereo not given),inactive,–
CCNC(=O)NC(=O)C(C#N)=NOC,inactive,–
CCNP(=S)(OC)O/C(C)=C/C(=O)OC(C)C (stereo not given),inactive,–
CNC(=O)Oc1cccc2ccccc12,–,102 µM (active)
O=c1n(Cl)c(=O)n(Cl)c(=O)n1Cl,inactive,–
Nc1cnn(-c2ccccc2)c(=O)c1Cl,inactive,–
Cc1c(COC(=O)[C@@H]2[C@H](/C=C(\Cl)C(F)(F)F)C2(C)C)cccc1-c1ccccc1,inactive,–
N#Cc1c(Cl)cccc1Cl,inactive,–
Clc1nc(Cl)nc(Nc2ccccc2Cl)n1,inactive,–
CSC(=O)c1c(C(F)F)nc(C(F)(F)F)c(C(=O)SC)c1CC(C)C,inactive,–
